# In PubChem BioAssay (Tox21):
# Several values for one entry are separate records, joined by “and”; a condition that tells them apart may be missing. Equal values may be shown once. Results filed as inconclusive are left out. A call without a number means that no potency is given here. Where a structure was tested more than once in an assay, its records may differ in their call. Activity calls are given as the source filed them. Unless noted, calls follow the shape of the full dose curve.
# Legend:
# [1] = Nuclear factor erythroid 2-related factor 2/antioxidant responsive element (Nrf2/ARE) small molecule agonists: qHTS cell viability counter screen in human keratinocytes (AID 1919968; active = well fitted curve in the direction sought with a large enough effect in the repeat runs; an effect the other way counts as inactive or inconclusive; also: nearly all actives have a fitted effect of over 55% in size)
# In short: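 After a 5 h attachment period, ARE-reporter keratinocytes were dosed with compounds in DMSO and then cultured 23 h at 37 C. Cell viability came from CellTiter-Fluor signal read after a further 1 h.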
# [2] = Nuclear factor erythroid 2-related factor 2/antioxidant responsive element (Nrf2/ARE) small molecule agonists: luciferase reporter gene qHTS assay in human keratinocytes (AID 1919969); also: nearly all actives have a fitted effect of over 35% in size; also: potency is read from the fitted curve at half-maximal effect
# [3] = target: Gonadotropin-releasing hormone receptor (Homo sapiens) (UniProt P30968); test: Human gonadotropin-releasing hormone receptor (GnRHR) small molecule agonists, calcium flux assay in GnRHR-HEK293 cells (AID 1920063); also: nearly all actives have a fitted effect of over 35% in size
# In short: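 We seeded human GnRHR-expressing HEK293 cells for 18 hours, loaded them with calcium dye for an hour at 37 C, added test compounds, and recorded fluorescence intensity kinetically for three minutes.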
# [4] = target: KiSS-1 receptor (Homo sapiens) (UniProt Q969F8); test: Human kisspeptin (KISS1R) small molecule agonists, calcium flux assay in KISS1R-HEK293 cells (AID 1920064; active = well fitted curve in the direction sought with a large enough effect in the repeat runs; an effect the other way counts as inactive or inconclusive)
# In short: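 Kinetic calcium assay, 1 s sampling over 3 min at Ex/Em 480/540, in HEK293 cells engineered with human KISS1R; compounds delivered in DMSO after 1 h dye loading.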
# [5] = G protein-coupled receptor (GPCR) small molecule agonists, calcium flux assay: HEK293 wild type cell line counter screen (AID 1920065)
# In short: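 Calcium-sensitive dye, loaded 1 h at 37 C into cells cultured 18 h, reports compound-evoked calcium release as fluorescence (Ex/Em 480/540), measured over 3 min. Agonist mode; 15-point titrations, triplicate.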
# [6] = p53 small molecule agonists, cell-based qHTS assay with human liver microsomes (AID 1963577);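 also: p53 response element beta-lactamase reporter cells with liver microsomes plus NADPH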
# In short: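 p53RE-bla cells; 5 h settle, 37 C/5% CO2; cpd + HLM 0.5 mg/mL + NADPH 0.5 mg/mL (final); 16 h 37 C; LiveBLAzer 2 h RT dark; fluorescence readout.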
# [7] = p53 small molecule agonists, cell-based qHTS assay with rat liver microsomes (AID 1963578)
# In short: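 Rat liver microsome activation: microsomes 0.5 mg/mL, NADPH 0.5 mg/mL final; p53RE-bla cells, 16 h 37 C; LiveBLAzer readout, 2 h RT dark.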
# [8] = p53 small molecule agonists, cell-based qHTS assay with human liver microsomes: qHTS cell viability counter screen (AID 1963579); also: nearly all actives have a fitted effect of over 45% in size
# In short: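 Luminescent CellTiter-Glo read-out, 30 min at room temperature, gauged cytotoxicity in p53RE-bla cells exposed 16 h at 37 C to DMSO-dissolved compounds with metabolic activation by human liver microsomes and NADPH, each 0.5 mg/mL final.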
# [9] = p53 small molecule agonists, cell-based qHTS assay with rat liver microsomes: qHTS cell viability counter screen (AID 1963580); also: nearly all actives have a fitted effect of over 45% in size
# In short: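 p53RE-bla HCT-116 cells (4,000/well) rested 5 h at 37 C, then given Tox21 compounds in DMSO with rat liver microsomes (0.5 mg/mL final) plus NADPH (0.5 mg/mL final) for 16 h at 37 C. Viability read by CellTiter-Glo luminescence after 30 min at room temperature.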
# [10] = p53 small molecule agonists, cell-based qHTS assay: qHTS cell viability counter screen (AID 1963581); also: nearly all actives have a fitted effect of over 45% in size
# In short: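 Following 5 h attachment, HCT-116 p53RE-bla cells took up compound for 16 h at 37 C; the reporter was read with B/G FRET substrate (2 h RT), and viability then via CellTiter-Glo ATP luminescence.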
# [11] = p53 small molecule agonists, cell-based qHTS assay (AID 1963582; active = well fitted activation curve with a large enough effect in the signal ratio in the repeat runs, not every such curve was filed as active; the % refers to the signal ratio)
# In short: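 In this cell-based concentration-response screen, a p53 response element drives beta-lactamase; cells received DMSO-borne compounds after 5 h culture and were incubated a further 16 h before FRET substrate development.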
# [12] = target: 5-hydroxytryptamine receptor 2A (Homo sapiens) (UniProt P28223); test: 5-hydroxytryptamine receptor 2A (HTR2A) small molecule antagonists, cell-based qHTS assay (AID 1963586); also: nearly all actives have a fitted effect of over 45% in size; also: potency is read from the fitted curve at half-maximal effect
# In short: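 Antagonist-mode intracellular calcium assay: DOI (4 nM) added after 5 min compound pre-incubation at room temperature to dye-loaded HTR2A-CHO cells. Fluorescence followed for 3 min, sampled every second.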
# [13] = target: 5-hydroxytryptamine receptor 2A (Homo sapiens) (UniProt P28223); test: 5-hydroxytryptamine receptor 2A (HTR2A) small molecule agonists, cell-based qHTS assay (AID 1963587); also: nearly all actives have a fitted effect of over 30% in size; also: potency is read from the fitted curve at half-maximal effect
# In short: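 HTR2A-CHO cells, plated 18 h at 37 C/5% CO2, dye-loaded 1 h at 37 C; compounds in DMSO added by pin tool (agonist mode). Intracellular calcium flux read as kinetic fluorescence on FDSS over 2 min at 1 s intervals.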
# [14] = target: Muscarinic acetylcholine receptor M1 (Homo sapiens) (UniProt P11229); test: Cholinergic receptor muscarinic 1 (CHRM1) small molecule antagonists, cell-based qHTS assay (AID 1963588); also: nearly all actives have a fitted effect of over 40% in size
# In short: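 CHRM1-CHO calcium-flux assay, antagonist mode. Cells were seeded 18 h, dye-loaded 1 h at 37 C and given compound for 5 min at RT, then acetylcholine was added at 50nM. FDSS fluorescence was read 3 min; 15 concentrations, three runs.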
# [15] = target: Muscarinic acetylcholine receptor M1 (Homo sapiens) (UniProt P11229); test: Cholinergic receptor muscarinic 1 (CHRM1) small molecule agonists, cell-based qHTS assay (AID 1963589); also: nearly all actives have a fitted effect of over 35% in size
# In short: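 Measures agonist-induced intracellular calcium rise. Stable human CHRM1 CHO line, 1 h dye load at 37 C, compounds from DMSO, kinetic fluorescence read.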
# [16] = cAMP Responsive Elements (CRE) small molecule agonists, cell-based qHTS assay (AID 1963590)
# In short: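 A CRE-responsive beta-lactamase reporter in HEK 293T cells was used. Treatment ran 3 h at 37 C; detection used LiveBLAzer B/G FRET substrate for 2 h at room temperature.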
# [17] = cAMP Responsive Elements (CRE) small molecule antagonists, cell-based qHTS assay (AID 1963591; active = well fitted inhibition curve with a large enough effect in the signal ratio in the repeat runs, not every such curve was filed as active; the % refers to the signal ratio)
# In short: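 HEK293T cells carrying a CRE-driven beta-lactamase reporter receive compound and NKH477 (0.25 uM final) for 3 h. Fluorescence from LiveBLAzer B/G FRET substrate is read after 2 h at room temperature.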
# [18] = target: Beta-2 adrenergic receptor (Homo sapiens) (UniProt P07550); test: Adrenergic beta2 receptor (ADRB2) small molecule antagonists, cell-based qHTS assay (AID 1963592); also: nearly all actives have a fitted effect of over 50% in size; also: potency is read from the fitted curve at half-maximal effect
# In short: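 Cells (CHO, stable ADRB2 overexpression) incubated 18-20hr at 37C; compounds added from DMSO; agonist mix (1nM isoproterenol, 100uM IBMX, 25uM Ro-20-1724) added; 0.5hr RT; d2-cAMP and anti-cAMP-cryptate added; 1hr RT; 665/615 nm read.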
# [19] = target: D(2) dopamine receptor (Homo sapiens) (UniProt P14416); test: Dopamine D2 receptor (DRD2) small molecule antagonists, cell-based qHTS assay (AID 1963595; active = well fitted inhibition curve with a large enough effect in the signal ratio in the repeat runs, with a control signal flat; the % refers to the signal ratio)
# In short: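 Antagonist mode in DRD2-HEK293 cells: after compound addition with 0.1 mM Ro20-1724, cells received quinpirole (12 nM) and NKH477 (200 nM) for 30 min at room temperature; HTRF cAMP read after 1 h detection.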
# [20] = target: D(2) dopamine receptor (Homo sapiens) (UniProt P14416); test: Dopamine D2 receptor (DRD2) small molecule agonists, cell-based qHTS assay (AID 1963594); also: nearly all actives have a fitted effect of over 35% in size
# In short: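 HEK293 cells stably expressing DRD2 were cultured 24 h at 37 C, then given Ro20-1724 (0.1 mM final) and compounds for 10 min at room temperature. NKH477 (200nM) was then added for 30 min. cAMP was read by HTRF.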
# Sequence of KiSS-1 receptor (Homo sapiens) (Q969F8 whole entry, looked up): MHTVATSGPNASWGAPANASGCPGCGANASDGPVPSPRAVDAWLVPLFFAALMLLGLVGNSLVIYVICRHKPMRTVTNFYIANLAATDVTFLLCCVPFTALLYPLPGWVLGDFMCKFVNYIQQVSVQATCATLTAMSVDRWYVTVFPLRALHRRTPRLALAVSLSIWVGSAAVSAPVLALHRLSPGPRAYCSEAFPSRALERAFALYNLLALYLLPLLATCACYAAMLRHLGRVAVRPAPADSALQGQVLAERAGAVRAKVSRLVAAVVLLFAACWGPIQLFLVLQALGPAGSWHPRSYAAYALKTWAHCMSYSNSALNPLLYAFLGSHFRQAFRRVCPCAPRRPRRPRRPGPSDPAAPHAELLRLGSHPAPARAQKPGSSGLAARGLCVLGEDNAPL
# Sequence of D(2) dopamine receptor (Homo sapiens) (P14416 whole entry, looked up): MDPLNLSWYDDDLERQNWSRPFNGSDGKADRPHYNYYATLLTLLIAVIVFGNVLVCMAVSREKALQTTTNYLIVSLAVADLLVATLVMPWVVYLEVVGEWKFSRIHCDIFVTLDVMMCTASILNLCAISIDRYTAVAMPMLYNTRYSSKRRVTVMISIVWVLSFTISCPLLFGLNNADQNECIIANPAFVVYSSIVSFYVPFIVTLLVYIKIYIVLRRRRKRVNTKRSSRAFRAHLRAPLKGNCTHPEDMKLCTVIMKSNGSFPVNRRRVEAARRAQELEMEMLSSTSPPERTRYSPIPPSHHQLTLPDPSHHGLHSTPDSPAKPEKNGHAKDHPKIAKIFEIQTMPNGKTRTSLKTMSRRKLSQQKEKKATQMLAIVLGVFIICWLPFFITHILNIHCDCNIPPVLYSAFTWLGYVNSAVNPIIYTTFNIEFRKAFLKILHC
# Sequence of 5-hydroxytryptamine receptor 2A (Homo sapiens) (P28223 whole entry, looked up): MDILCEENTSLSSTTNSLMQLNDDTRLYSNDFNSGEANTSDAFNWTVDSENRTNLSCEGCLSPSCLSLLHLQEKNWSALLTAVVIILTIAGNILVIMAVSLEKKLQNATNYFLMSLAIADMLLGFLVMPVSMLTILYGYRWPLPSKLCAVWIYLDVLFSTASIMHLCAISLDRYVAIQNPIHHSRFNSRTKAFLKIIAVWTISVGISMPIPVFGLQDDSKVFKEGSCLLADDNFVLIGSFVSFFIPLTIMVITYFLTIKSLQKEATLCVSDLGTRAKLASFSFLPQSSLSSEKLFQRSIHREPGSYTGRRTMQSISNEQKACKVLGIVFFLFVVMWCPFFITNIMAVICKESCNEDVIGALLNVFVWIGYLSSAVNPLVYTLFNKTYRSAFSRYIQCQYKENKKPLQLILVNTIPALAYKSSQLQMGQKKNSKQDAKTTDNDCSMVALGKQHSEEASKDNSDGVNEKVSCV
# Sequence of Beta-2 adrenergic receptor (Homo sapiens) (P07550 whole entry, looked up): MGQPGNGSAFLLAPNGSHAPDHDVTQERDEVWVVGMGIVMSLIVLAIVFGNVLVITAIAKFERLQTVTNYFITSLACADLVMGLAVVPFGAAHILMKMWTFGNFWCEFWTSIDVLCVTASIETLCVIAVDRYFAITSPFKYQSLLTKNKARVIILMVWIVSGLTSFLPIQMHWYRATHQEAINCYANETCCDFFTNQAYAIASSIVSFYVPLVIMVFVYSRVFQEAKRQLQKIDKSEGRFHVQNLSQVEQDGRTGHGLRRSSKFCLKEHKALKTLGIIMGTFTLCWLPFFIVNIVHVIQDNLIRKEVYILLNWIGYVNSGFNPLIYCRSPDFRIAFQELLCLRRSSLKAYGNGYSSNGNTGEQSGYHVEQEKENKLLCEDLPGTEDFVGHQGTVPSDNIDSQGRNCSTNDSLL
# Sequence of Muscarinic acetylcholine receptor M1 (Homo sapiens) (P11229 whole entry, looked up): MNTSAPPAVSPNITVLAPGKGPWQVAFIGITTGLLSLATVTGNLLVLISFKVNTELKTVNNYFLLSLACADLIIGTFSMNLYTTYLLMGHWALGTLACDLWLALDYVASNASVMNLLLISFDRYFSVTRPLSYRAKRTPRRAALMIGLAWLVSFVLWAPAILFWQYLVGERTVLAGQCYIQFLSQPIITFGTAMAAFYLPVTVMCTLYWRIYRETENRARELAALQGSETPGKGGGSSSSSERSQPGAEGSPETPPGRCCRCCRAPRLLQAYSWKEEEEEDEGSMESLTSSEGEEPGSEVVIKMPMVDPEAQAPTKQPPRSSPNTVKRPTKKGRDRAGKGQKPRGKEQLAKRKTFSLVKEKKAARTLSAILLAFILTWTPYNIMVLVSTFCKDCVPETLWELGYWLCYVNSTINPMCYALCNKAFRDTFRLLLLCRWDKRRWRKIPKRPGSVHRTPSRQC
# Sequence of Gonadotropin-releasing hormone receptor (Homo sapiens) (P30968 whole entry, looked up): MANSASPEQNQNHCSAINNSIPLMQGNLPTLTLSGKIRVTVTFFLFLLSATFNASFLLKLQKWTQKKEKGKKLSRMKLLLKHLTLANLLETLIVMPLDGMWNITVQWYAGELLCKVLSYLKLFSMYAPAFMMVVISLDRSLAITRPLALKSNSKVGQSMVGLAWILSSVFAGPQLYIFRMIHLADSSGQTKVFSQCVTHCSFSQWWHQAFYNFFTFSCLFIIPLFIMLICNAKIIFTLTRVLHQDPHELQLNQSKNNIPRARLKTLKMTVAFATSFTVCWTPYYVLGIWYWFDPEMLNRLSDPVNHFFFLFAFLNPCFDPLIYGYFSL
SMILES,Potency [1],Potency [2],Potency [3],Potency [4],Potency [5],Potency [6],Potency [7],Potency [8],Potency [9],Potency [10],Potency [11],Potency [12],Potency [13],Potency [14],Potency [15],Potency [16],Potency [17],Potency [18],Potency [19],Potency [20]
CCCC(C)(COC(N)=O)COC(=O)NC(C)C (stereo unspecified),inactive,inactive,inactive,inactive,inactive,inactive,inactive,inactive,inactive,inactive,inactive,inactive,inactive,inactive,inactive,inactive,inactive,inactive,inactive,–
CC(C#N)CCC#N (stereo unspecified),inactive,inactive,inactive,inactive,inactive,inactive,inactive,inactive,inactive,inactive,inactive,inactive,inactive,inactive,inactive,inactive,inactive,inactive,inactive,inactive
CCCN(CCC)c1c([N+](=O)[O-])cc(C(C)C)cc1[N+](=O)[O-],inactive,9.48 µM (active) and 15.4 µM (active),inactive,inactive,inactive,inactive,inactive,inactive,inactive,inactive,inactive,inactive,inactive,inactive,inactive,inactive,inactive,inactive,inactive,inactive
c1ccc(N2CCNCC2)cc1,inactive,inactive,inactive,inactive,inactive,inactive,inactive,inactive,inactive,inactive,inactive,0.818 µM (active),0.601 µM (active),inactive,inactive,inactive,inactive,inactive,inactive,–
Cn1cc(-c2ccccc2)c(=O)c(-c2cccc(C(F)(F)F)c2)c1,inactive,inactive,inactive,inactive,inactive,inactive,inactive,inactive,inactive,inactive,inactive,inactive,inactive,inactive,inactive,inactive,inactive,29.9 µM (active) and inactive,–,inactive
ClCc1cccnc1,inactive,inactive,inactive,inactive,inactive,inactive,inactive,inactive,inactive,inactive,inactive,inactive,inactive,inactive,inactive,inactive,inactive,inactive,inactive,inactive
O=P(OCCCl)(OCCCl)OCCCl,inactive,inactive,inactive,inactive,inactive,inactive,inactive,inactive,inactive,inactive,inactive,inactive,inactive,inactive,inactive,inactive,inactive,inactive,inactive,inactive
COc1c(C(C)(C)C)cc([N+](=O)[O-])c(C)c1[N+](=O)[O-],inactive,inactive,inactive,inactive,inactive,inactive,inactive,inactive,inactive,inactive,inactive,inactive,inactive,inactive,inactive,inactive,inactive,inactive,inactive,inactive
OCc1ccco1,inactive,inactive,inactive,inactive,inactive,inactive,inactive,inactive,inactive,inactive,inactive,inactive,inactive,inactive,inactive,inactive,inactive,inactive,inactive,inactive
COC(=O)Cc1ccccc1,inactive,inactive,inactive,inactive,inactive,inactive,inactive,inactive,inactive,inactive,inactive,inactive,inactive,inactive,inactive,inactive,inactive,inactive,inactive,inactive
CC(C)NC(C)C,inactive,inactive,inactive,inactive,inactive,inactive,inactive,inactive,inactive,inactive,inactive,inactive,inactive,inactive,inactive,inactive,inactive,inactive,inactive,–
O=C(O)c1ccc(=O)[nH]c1,inactive,inactive,inactive,inactive,inactive,inactive,inactive,inactive,inactive,inactive,inactive,inactive,inactive,inactive,inactive,inactive,inactive,inactive,inactive,–
CC(=NC#N)N(C)Cc1ccc(Cl)nc1,inactive,inactive,inactive,inactive,inactive,inactive,inactive,inactive,inactive,inactive,inactive,inactive,inactive,inactive,inactive,inactive,inactive,inactive,inactive,inactive
CCOP(OCC)OCC,inactive,inactive,inactive,inactive,inactive,inactive,inactive,inactive,inactive,inactive,inactive,inactive,inactive,inactive,inactive,inactive,inactive,inactive,–,inactive
Cc1ccc2c(C)cccc2c1,inactive,inactive,inactive,inactive,inactive,inactive,inactive,inactive,inactive,inactive,inactive,inactive,inactive,inactive,inactive,inactive,inactive,inactive,–,inactive
OCCOc1ccccc1,inactive,inactive,inactive,inactive,inactive,inactive,inactive,inactive,inactive,inactive,inactive,inactive,inactive,inactive,inactive,inactive,inactive,inactive,inactive,inactive
O=NN(c1ccccc1)c1ccccc1,inactive,inactive,inactive,inactive,inactive,inactive,inactive,inactive,inactive,inactive,inactive,inactive,inactive,inactive,inactive,inactive,inactive,inactive,inactive,inactive
CCCCCCCCOC(=O)c1ccc(C(=O)OCCCCCCCC)c(C(=O)OCCCCCCCC)c1,inactive,inactive,inactive,inactive,inactive,inactive,inactive,inactive,inactive,inactive,inactive,inactive,inactive,inactive,inactive,inactive,inactive,inactive,inactive,inactive
CC(C)(C)C(=O)C(Cl)Cl,inactive,inactive,inactive,inactive,inactive,inactive,inactive,inactive,inactive,inactive,inactive,inactive,inactive,inactive,inactive,inactive,inactive,inactive,–,inactive
O=C(NCO)NCO,inactive,inactive,inactive,inactive,inactive,inactive,inactive,inactive,inactive,inactive,inactive,inactive,inactive,inactive,inactive,inactive,inactive,inactive,inactive,inactive
CCOP(=O)(OCC)OP(=O)(OCC)OCC,inactive,inactive,inactive,inactive,inactive,inactive,inactive,inactive,inactive,inactive,inactive,inactive,inactive,inactive,inactive,inactive,inactive,inactive,inactive,–
N#CCCO,inactive,inactive,inactive,inactive,inactive,inactive,inactive,inactive,inactive,inactive,inactive,inactive,inactive,inactive,inactive,inactive,inactive,inactive,inactive,inactive
NC(=S)c1c(Cl)cccc1Cl,inactive,inactive,inactive,inactive,inactive,inactive,inactive,inactive,inactive,inactive,inactive,inactive,inactive,inactive,inactive,inactive,inactive,inactive,inactive,inactive
O=[N+]([O-])c1cccc2ccccc12,inactive,inactive,inactive,inactive,inactive,inactive,inactive,inactive,inactive,inactive,inactive,inactive,inactive,inactive,inactive,inactive,inactive,inactive,inactive,inactive
Cn1cc[n+](C)c1 (tested in a mixture with another compound),inactive,inactive,inactive,inactive,inactive,inactive,inactive,inactive,inactive,inactive,inactive,inactive,inactive,inactive,inactive,inactive,inactive,inactive,inactive,inactive
CON(C)C(=O)Nc1ccc(Cl)cc1,inactive,inactive,inactive,inactive,inactive,inactive,inactive,inactive,inactive,inactive,inactive,inactive,inactive,inactive,inactive,inactive,inactive,inactive,inactive,inactive
C=CCCC#N,inactive,inactive,inactive,inactive,inactive,inactive,inactive,inactive,inactive,inactive,inactive,inactive,inactive,inactive,inactive,inactive,inactive,inactive,inactive,inactive
COc1ccc(C=O)cc1,inactive,inactive,inactive,inactive,inactive,inactive,inactive,inactive,inactive,inactive,inactive,inactive,inactive,inactive,inactive,inactive,inactive,inactive,inactive,inactive
